A selection: hits, their analogues and other compounds. The true share with any hit is near 1.5%.
S1P4 agonist = agonists of human S1P4 receptor. O95977. S1P4-expressing cell line, agonist reporter assay. activation, % at 4.98 µM. 220,000 compounds, 0.35% hits; in the data active = activation above about 11%
Target sequence (O95977 whole entry, looked up): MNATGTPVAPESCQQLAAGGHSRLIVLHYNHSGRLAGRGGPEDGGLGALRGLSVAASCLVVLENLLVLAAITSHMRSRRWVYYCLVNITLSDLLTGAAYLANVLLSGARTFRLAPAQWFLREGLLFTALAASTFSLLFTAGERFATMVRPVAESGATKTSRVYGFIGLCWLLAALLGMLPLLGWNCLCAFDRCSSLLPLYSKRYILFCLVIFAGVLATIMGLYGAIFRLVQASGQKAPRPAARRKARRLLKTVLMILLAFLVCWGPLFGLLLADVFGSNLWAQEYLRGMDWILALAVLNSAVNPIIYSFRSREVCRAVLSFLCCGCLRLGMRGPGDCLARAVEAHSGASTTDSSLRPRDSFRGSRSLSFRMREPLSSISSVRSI
Insulin prom up = MIN6 insulin promoter up-regulation; MIN6 insulin promoter-GFP reporter, high-content imaging; stronger effect = higher value; z-score at 5 µM; 190,000 compounds, 0.3% hits; AID 1625;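 active = z-score above 3 at 5 µM with at least 500 cells counted in the well; inconclusive = wells under 500 cells, flagged as cytotoxic or low count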
INS promoter inh = TRM-6 insulin promoter activity inhibition; TRM-6 cells (human fetal islet line), insulin promoter-eGFP reporter, imaging; reporter expression induced with tamoxifen; inhibition, % at 2 µM; 130,000 compounds, 0.9% hits;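 active = inhibition above the mean plus 3 SD, with well images judged a real hit on visual review, cut at about 60% in these data, passing the limit was not always enough; inconclusive = inhibition over the cutoff but images rejected on review; inactive = inhibition not above the cutoff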
S1P3 antag = antagonists of human S1P3 receptor; Q99500; CHO S1P3 NFAT-BLA reporter, FRET fluorescence, antagonist mode; AID 485; inhibition, % at 4.98 µM; 170,000 compounds, 0.27% hits;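 active = inhibition above the plate cutoff, the mean inhibition of test wells on that plate plus 3 SD, cut at about 28% in these data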;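 note: cells challenged with S1P at its EC80 of 0.8 µM; blue over green emission ratio from cleaved BLA substrate after 4 h stimulation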
S1P4 antagonist = blocks the human S1P4 receptor; AID 1510; O95977; 220,000 compounds, 0.26% hits; inhibition, % at 4.98 µM; S1P4-expressing cells, antagonist mode, reporter read-out; in the data active = inhibition above about 29%
Hsp70 act = switches on Hsp70 transcription; HeLa Hsp70 promoter luciferase reporter, luminescence; scaled: vehicle 0, proteasome-inhibitor control 100%; activation, % at 10 µM; 200,000 compounds, 0.04% hits; AID 1203;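 active = activation above the mean across all tested compounds plus 3 SD, cutoff set per campaign, cut at about 5.5% in these data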
Hsp70 act dose = dose-dependent Hsp70 transcriptional activation; shares compounds with Hsp70 act; calls only at 99 µM; HeLa hsp70.1pr-luc reporter, luciferase luminescence; AID 1252; 70 compounds, 10% hits;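 active = over 50% activation at some tested dose; inactive = under 50% activation at every tested dose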
S1P4 ag conf = confirmation of human S1P4 receptor agonists; AID 1523; activation, % at 4.98 µM; S1P4 agonist cell-based reporter assay; shares compounds with S1P4 agonist; 740 compounds, 7% hits; in the data active = activation above about 12%
S1P1 agonist = human S1P1 agonism as S1P4 agonist counter-screen. shares compounds with S1P4 agonist. S1P1 agonist cell-based assay, activation. activation, % at 4.98 µM. 740 compounds, 4% hits. AID 1563; in the data active = activation above about 21%
Target sequence (P21453 whole entry, looked up): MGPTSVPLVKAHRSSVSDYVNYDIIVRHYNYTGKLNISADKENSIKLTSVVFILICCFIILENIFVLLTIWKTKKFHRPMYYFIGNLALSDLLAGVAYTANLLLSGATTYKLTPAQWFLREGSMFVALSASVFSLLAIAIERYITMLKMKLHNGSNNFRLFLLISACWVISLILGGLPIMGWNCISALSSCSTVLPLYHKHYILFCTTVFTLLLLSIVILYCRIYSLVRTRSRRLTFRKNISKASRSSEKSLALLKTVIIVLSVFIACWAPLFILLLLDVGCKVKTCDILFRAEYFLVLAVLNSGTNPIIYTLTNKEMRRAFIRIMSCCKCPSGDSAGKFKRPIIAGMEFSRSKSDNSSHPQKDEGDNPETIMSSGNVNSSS
S1P4 antag cf = confirmation of human S1P4 receptor antagonists; S1P4-expressing cell line, antagonist mode, reporter read-out; shares compounds with S1P4 antagonist; 520 compounds, 71% hits; AID 1524; inhibition, % at 4.98 µM; in the data active = inhibition above about 30%
S1P1 antag = counter-screen for S1P4 antagonists: antagonists of human S1P1. shares compounds with S1P4 antagonist. cell-based S1P1 antagonist counterscreen, inhibition. inhibition, % at 4.98 µM. 520 compounds, 37% hits; in the data active = inhibition above about 40%;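 note: receptor stimulated with S1P near its EC80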
Of the large screens only hits and unclear results are named; the others gave an inactive call (follow-up assays come after a bar, where shown).

Oc1ccc2ccccc2c1N=Nc1ccccc1F	none (no result: INS promoter inh, Hsp70 act)
Cc1cc(NC(=O)CSc2nc(N)c(NC(=O)c3ccccc3)c(=O)[nH]2)no1	none (no result: INS promoter inh)
Oc1ccc2ccccc2c1N=Nc1ccccn1	S1P4 antagonist 50 (no result: S1P3 antag) | S1P4 antag cf 78 | S1P1 antag 83
COc1ccccc1C1Nc2cccc3cccc(c23)N1	Hsp70 act 24 (no result: S1P3 antag) | Hsp70 act dose inactive
CCOC(=O)/C(=C\c1ccccc1)C(=O)c1cc(C(C)=O)c(Nc2ccccc2)s1	none (no result: S1P3 antag)
Cc1cc(OCC(=O)N2CCCCCC2)ccc1[N+](=O)[O-]	none
COc1ccc(NC(=O)/C(Cl)=C(/Cl)S(=O)Cc2ccccc2)cn1 (stereo not given)	S1P4 antagonist 91, Hsp70 act 22 (no result: INS promoter inh, S1P3 antag) | Hsp70 act dose inactive | S1P4 antag cf 123 | S1P1 antag 68
O=[N+]([O-])c1ccccc1C1Nc2cccc3cccc(c23)N1	S1P4 antagonist 59, Hsp70 act 30 (no result: S1P3 antag) | Hsp70 act dose inactive | S1P4 antag cf inactive | S1P1 antag inactive
CCOC(=O)C1=C(CN2CC(C)CC(C)C2)NC(=O)NC1c1ccc2c(c1)OCO2 (stereo not given)	none
COc1cc(OC)nc(-n2ncc(Br)c(Br)c2=O)n1	Insulin prom up inconclusive, Hsp70 act 30 (no result: INS promoter inh) | Hsp70 act dose active
COc1ccccc1C(=O)/C=C/c1ccc(N2CCCCC2)c([N+](=O)[O-])c1	none
NC(=O)c1cc2ccc(O)cc2oc1=Nc1ccccc1	S1P4 agonist 33 (no result: Insulin prom up, INS promoter inh) | S1P4 ag conf inactive | S1P1 agonist inactive
O=C(O)c1ccc(Cl)c(S(=O)(=O)N2CCCCCC2)c1	none (no result: INS promoter inh)
Nc1ccccc1SCC1CSc2nc3ccccc3c(=O)n21 (stereo not given)	S1P4 agonist 14 | S1P4 ag conf inactive | S1P1 agonist inactive
CCC(=O)Oc1ccc2c(c1)O/C(=C\c1ccco1)C2=O	S1P4 antagonist 29 (no result: INS promoter inh, Hsp70 act) | S1P4 antag cf 37 | S1P1 antag inactive
CCO[C@H]1OC(C(=O)NC2CC2)=C[C@@H](C2CC2)[C@@H]1CCCO	none (no result: INS promoter inh)
Cc1c(NC(=O)Cn2ccc([N+](=O)[O-])n2)c(=O)n(-c2ccccc2)n1C	S1P4 agonist 25 (no result: INS promoter inh, S1P3 antag) | S1P4 ag conf inactive | S1P1 agonist inactive
CC(C)c1ccc(/C=C/C(=O)Nc2ccc(CN3CCOCC3)cc2)cc1	none (no result: INS promoter inh, Hsp70 act)
CC(C)COc1ccc(C(=O)N/C(=C\c2cccc([N+](=O)[O-])c2)C(=O)O)cc1	none (no result: Insulin prom up, INS promoter inh, Hsp70 act)
Cc1cc(Cl)n2c(nc3ccccc32)c1C#N	Insulin prom up inconclusive, S1P4 antagonist 44, Hsp70 act 9.7 | Hsp70 act dose inactive | S1P4 antag cf 108 | S1P1 antag 69
CC(=O)Nc1ccc(SCC(=O)c2cc(C)n(C)c2C)cc1	none (no result: S1P3 antag)
CCc1nc2oc3ccccc3c(=O)c2c(=O)n1Cc1ccccc1	none
COc1ccc2c(c1OC)C(=O)OC2Nc1ccccn1 (stereo not given)	none
Cc1ccc(Nc2cc(C)nn2-c2nc(C)cc(=O)[nH]2)cc1	S1P4 antagonist 92, Hsp70 act 90 | Hsp70 act dose inactive | S1P4 antag cf 114 | S1P1 antag 95
CCCC(=O)N1CCN(c2ccc(NC(=O)c3ccc([N+](=O)[O-])o3)cc2Cl)CC1	S1P4 antagonist 87, Hsp70 act 35 (no result: INS promoter inh) | Hsp70 act dose inactive | S1P4 antag cf 99 | S1P1 antag 49
CC(=O)Oc1ccc2cc(-c3nc4ccccc4n3C)c(=O)oc2c1	S1P4 agonist 29.7, S1P4 antagonist 35.5 | S1P4 ag conf 15.2 | S1P1 agonist inactive | S1P4 antag cf 37.5 | S1P1 antag inactive
O=C(c1ccc(Cl)cc1)N1CCN(c2cc(=O)[nH]nc2-c2ccccc2)CC1	none (no result: Insulin prom up, S1P3 antag)
O=C(CN1CCN(Cc2ccc(F)cc2)C1=O)NC1CCCC1	none
CC/C(=N\O)c1c(O)c2c(n(-c3ccccc3)c1=O)CCCC2	S1P4 agonist 22 | S1P4 ag conf inactive | S1P1 agonist inactive
CN(Cc1ccco1)C(=O)Cn1nc(-c2ccc(Cl)cc2)ccc1=O	Hsp70 act 9.3 (no result: Insulin prom up) | Hsp70 act dose inactive
CC(=Nc1ccc(C)cc1)c1sc2ccccc2c1O	none (no result: S1P3 antag)
Cc1cc(O)c(C(C)C)cc1NS(=O)(=O)c1ccccc1	none
CCOc1ccc(NC(=O)Nc2cccc(C(=O)O)c2)cc1	none
COc1ccc2c(c1OC)C(=O)OC2Nc1ccccc1S(=O)(=O)C(F)F (stereo not given)	S1P4 agonist 17 (no result: Insulin prom up) | S1P4 ag conf inactive | S1P1 agonist inactive
O=C(Nc1ccn(Cc2ccccc2)n1)c1cccc(Cn2cc([N+](=O)[O-])cn2)c1	S1P4 agonist 13 | S1P4 ag conf inactive | S1P1 agonist inactive
Cc1ccc(NC(=O)c2ccc([N+](=O)[O-])o2)cc1S(=O)(=O)N1CCOCC1	S1P4 antagonist 68 | S1P4 antag cf 88 | S1P1 antag 42
Nn1cc(-c2ccccc2)nc1SCC(=O)NCCc1ccccc1	none (no result: INS promoter inh)
O=C(Nc1ccc(N2CCN(C(=O)c3ccccc3)CC2)cc1)c1ccc([N+](=O)[O-])o1	S1P4 antagonist 84, Hsp70 act 32 (no result: Insulin prom up, INS promoter inh) | Hsp70 act dose inactive | S1P4 antag cf 116 | S1P1 antag 77
CSc1nc(SCC(=O)NC(c2ccccc2)c2ccccc2)c2c3c(sc2n1)CN(C)CC3	none (no result: S1P3 antag)
CCOC(=O)/C(=C\c1cccnc1)C(=O)c1cc(C(C)=O)c(Nc2ccccc2)s1	S1P4 antagonist 63, Hsp70 act 17 (no result: S1P3 antag) | Hsp70 act dose inactive
COc1ccc(C(=O)Nc2cccc(-c3nc4ncccc4o3)c2C)cc1	S1P4 antagonist 33 (no result: S1P3 antag) | S1P4 antag cf inactive | S1P1 antag inactive
Cc1c(NC(=O)Cn2cc([N+](=O)[O-])cn2)c(=O)n(-c2ccccc2)n1C	none (no result: INS promoter inh)
O=[N+]([O-])c1ccc(-n2nnnc2-c2ccccc2)cc1	none
COc1ccc(CC(=O)NNS(=O)(=O)c2ccc(F)cc2)cc1OC	none
CCOc1ccc(-c2cc3nc(C4CCN(C(=O)OC(C)(C)C)CC4)c(C(=O)O)cn3n2)cc1	S1P4 agonist 126 | S1P4 ag conf inactive | S1P1 agonist inactive
O=C(Nc1ccc(F)cc1F)NC1CC(=O)N(Cc2ccccc2)C1 (stereo not given)	none (no result: Insulin prom up)
O=C(COc1ccc2c(C(F)(F)F)cc(=O)oc2c1)NCc1cccs1	none
O=C1/C(=C/c2ccncc2)CCC/C1=C\c1ccncc1	Insulin prom up inconclusive, S1P4 antagonist 83, Hsp70 act 210 (no result: INS promoter inh) | Hsp70 act dose active | S1P4 antag cf 99 | S1P1 antag inactive
Cc1cc(=O)[nH]c(N/N=C/c2c(O)n(-c3ccccc3)c(=O)c3ccccc23)n1	S1P4 agonist 29 | S1P4 ag conf inactive | S1P1 agonist inactive

High-throughput results as filed in PubChem.
